# Experimental data taken from ChEMBL document CHEMBL3988442, “University of Dundee, Small-Polar-MMV Screening Library” (2021).
# Hit rate of the full screen: of about 66,000 compounds, about 960 (1.5%) showed an effect of 50% or more. The sample holds strong results, similar compounds and a random draw of the others, so the mix is not that of the screen.
# Tested on: Trypanosoma brucei
# Test: Trypanosoma brucei 72 hour study
# Assay type: functional, organism-based
# Set-up: scale not given: in the data most compounds retested in dose-response had high values
compound,measurement,setting,value
O=C1[C@H]2CC[C@H](CN(Cc3nnc(C4CC4)o3)C2)N1Cc1cscn1,Percent Effect,"30 µM, 30.03 µM",-30.68%
CCN1CCOCC12CCN(C(=O)C1CCC1)CC2.O=C(O)C(F)(F)F,Percent Effect,"30.3 µM, […]",-58.96%
Cc1ccc(F)cc1NS(=O)(=O)c1cc2c(c(C(=O)O)c1)OCCO2,Percent Effect,"30.3 µM, […]",-13.96%
O=C(O)C(F)(F)F.O=C(c1ccco1)N1C[C@H]2CCCN(Cc3nccs3)[C@H]2C1,Percent Effect,"30 µM, 30.03 µM",20.08%
CC(=O)N1CCCC1c1cccc(Cc2ccc(F)cc2)n1 (stereo unspecified),Percent Effect,"30 µM, 30.03 µM",14.65%
CN(C)C(=O)CN1CCCC1c1cccc(Cc2ccccc2F)n1 (stereo unspecified),Percent Effect,"30.3 µM, […]",100.6%
CN1CCC(c2cccc(Cc3ccccc3)n2)CC1,Percent Effect,"30.3 µM, […]",2.73%
CN(C)C(=O)CN1CCC(c2cccc(Cc3ccc(F)cc3)n2)CC1,Percent Effect,"30.3 µM, […]",-2.775%
CC(=O)N1CCCC1c1cccc(Cc2ccccc2Cl)n1 (stereo unspecified),Percent Effect,"30.3 µM, […]",2.284%
CN(C)C(=O)CCc1cncc(C2CCCN2Cc2ccccn2)n1 (stereo unspecified),Percent Effect,"30.3 µM, […]",-6.842%
CN1CCC(c2cccc(Cc3ccc(F)cc3)n2)CC1,Percent Effect,"30.3 µM, […]",22.86%
CN1CCC(c2cccc(Cc3ccc(C(F)(F)F)cc3)n2)CC1,Percent Effect,"30.3 µM, […]",100.8%
CC(=O)N1CCCC1c1cccc(NCc2ccccc2F)n1 (stereo unspecified),Percent Effect,"30.3 µM, […]",-16.97%
CC(=O)N1CCCC1c1cccc(Cc2ccccc2F)n1 (stereo unspecified),Percent Effect,"30.3 µM, […]",99.36%
COCC(=O)N1CCCC1c1cccc(Cc2ccccc2F)n1 (stereo unspecified),Percent Effect,"30.3 µM, […]",-5.491%
CN1CCCC1c1cccc(Cc2ccc(F)cc2)n1 (stereo unspecified),Percent Effect,"30.3 µM, […]",99.38%
CN(C)c1nc(NCCCN2CCc3ccccc32)ncc1F,Percent Effect,"30 µM, 30.03 µM",-2.481%
CC1CCN(c2ncc3c(n2)CN(Cc2cccc(F)c2)C3=O)CC1,Percent Effect,"30 µM, 30.03 µM",-36.51%
Cl.c1cn(-c2cnc(C3CCCNC3)cn2)cn1 (stereo unspecified),Percent Effect,"30.3 µM, […]",-22.3%
Cc1ccnc(NC(=O)C2CCN(CCCn3ccnc3)CC2)c1,Percent Effect,"30 µM, 30.03 µM",-9.272%
Cc1ncn(CCNC(=O)Nc2ccc(OC(F)(F)F)cc2)c(=O)c1C,Percent Effect,"30 µM, 30.03 µM",-6.151%
Cc1cc(C2CCCN(Cc3nc(Cc4ccccc4)no3)C2)n[nH]1 (stereo unspecified),Percent Effect,"30 µM, 30.03 µM",-33.51%
Cc1ccc(CN2CCC3(CC2)CC(N2CCN(C)CC2)CO3)s1.O=C(O)C(F)(F)F.O=C(O)C(F)(F)F.O=C(O)C(F)(F)F (stereo unspecified),Percent Effect,"30.3 µM, […]",-296.4%
Cc1cncc(C(=O)N2CC[C@@]3(C[C@H](NS(C)(=O)=O)CCO3)C2)c1.O=C(O)C(F)(F)F,Percent Effect,"30.3 µM, […]",-90.12%
CCN1CCCn2c(nc(CNC(=O)c3cnoc3C)cc2=O)C1.O=C(O)C(F)(F)F,Percent Effect,"30 µM, 30.03 µM",9.742%
CN(C)S(=O)(=O)N1CCCC(c2cccc(Cc3ccccc3F)n2)C1 (stereo unspecified),Percent Effect,"30.3 µM, […]",46.46%
CS(=O)(=O)N1CCCC1c1cccc(Cc2ccccc2F)n1 (stereo unspecified),Percent Effect,"30.3 µM, […]",0.4351%
CN(C)S(=O)(=O)N1CCCC(c2cccc(Cc3ccc(Cl)cc3)n2)C1 (stereo unspecified),Percent Effect,"30.3 µM, […]",99.29%
c1ccc(Cc2cncc(C3CCCN3C3CCOCC3)n2)cc1 (stereo unspecified),Percent Effect,"30.3 µM, […]",-18.14%
Fc1cccc(Cc2cncc(C3CCCN3C3CCOCC3)n2)c1 (stereo unspecified),Percent Effect,"30.3 µM, […]",9.592%
CN(C)S(=O)(=O)N1CCCC(c2cccc(Cc3ccccc3)n2)C1 (stereo unspecified),Percent Effect,"30 µM, 30.03 µM",-81.93%
CN(C)S(=O)(=O)N1CCCC(c2cccc(Cc3ccc(F)cc3)n2)C1 (stereo unspecified),Percent Effect,"30.3 µM, […]",41.5%
CN1CCCC1c1cccc(Cc2ccccc2F)n1 (stereo unspecified),Percent Effect,"30.3 µM, […]",101.4%
c1ccc(Cc2cccc(C3CCCN3C3CCOCC3)n2)cc1 (stereo unspecified),Percent Effect,"30.3 µM, […]",101%
COCCCNc1c(-c2ccc(Cl)cc2)c(=O)c1=O,Percent Effect,"30.3 µM, […]",13.47%
O=C(c1cnccn1)N1CCCC(Cc2cccc3ncccc23)C1 (stereo unspecified),Percent Effect,"30.3 µM, […]",-10.31%
CN(C)C(=O)[C@@H]1CCO[C@@H]2CCN(CCOCc3ccccc3)C[C@H]21.O=C(O)C(F)(F)F,Percent Effect,"30.3 µM, […]",-3.678%
CC(C)(C)c1nc(NS(=O)(=O)c2ccccc2F)no1,Percent Effect,"30 µM, 30.03 µM",-17.01%
O=C(NCC1CC1)C1CCC2(CCN(C(=O)c3ccncc3)CC2)O1.O=C(O)C(F)(F)F (stereo unspecified),Percent Effect,"30.3 µM, […]",-42.23%
Cc1noc(C)c1CN1CCO[C@H]2[C@H](Oc3ncccc3F)CC[C@@H]21.O=C(O)C(F)(F)F.O=C(O)C(F)(F)F,Percent Effect,"30 µM, 30.03 µM",-9.669%
CCCN(CCc1ccccn1)C(=O)CCc1cnn(C)c1,Percent Effect,"30 µM, 30.03 µM",-34.35%
CCN(CC)Cc1ccc(C(=O)N2CCCC2Cn2cccn2)cc1 (stereo unspecified),Percent Effect,10 µM,-13.25%
CCc1cnc(CN(C)C2CCN(CC(=O)Nc3nccs3)C2)o1 (stereo unspecified),Percent Effect,10 µM,-37.99%
COc1ccc(N2Cc3nc(=O)n(Cc4cccc(F)c4)n3C2=O)cc1,Percent Effect,"30 µM, 30.03 µM",-5.99%
CCN1CCn2c(C)cnc2C12CCN(C(=O)NCC(C)C)CC2.O=C(O)C(F)(F)F,Percent Effect,"30.3 µM, […]",-30.2%
COc1ncccc1NC(=O)C1CC(=O)N(Cc2ccccn2)C1 (stereo unspecified),Percent Effect,"30 µM, 30.03 µM",55.04%
O=C(Nc1ccccn1)C1CC(=O)N(Cc2ccccn2)C1 (stereo unspecified),Percent Effect,"30 µM, 30.03 µM",-8.332%
Cc1ccc(Cl)cc1NC(=O)C1CC(=O)N(Cc2ccccn2)C1 (stereo unspecified),Percent Effect,"30 µM, 30.03 µM",8.87%
CC(C)(C)NC(=O)CCOc1cccc(F)c1,Percent Effect,10 µM,-74.47%
COc1ccccc1CN1CC[C@]2(C[C@@H](OC)CO2)C1.O=C(O)C(F)(F)F,Percent Effect,"30 µM, 30.03 µM",-26.27%
Cc1nn(C)c2c(NCCCn3cccn3)nc(C(C)C)nc12,Percent Effect,"30.3 µM, […]",-9.582%
COc1cc(C(=O)NCCc2ccccc2OC)on1,Percent Effect,"30.3 µM, […]",101.4%
COc1cc(C(=O)NCCc2ccc(OC)c(OC)c2)on1,Percent Effect,"30.3 µM, […]",8.881%
COc1cc(C(=O)NCCCc2ccccc2)on1,Percent Effect,"30.3 µM, […]",10.61%
Cc1occc1C(=O)N1CCC2(CCN(Cc3ccccn3)C2=O)C1.O=C(O)C(F)(F)F (stereo unspecified),Percent Effect,"30 µM, 30.03 µM",-18.48%
Cc1cc(C)nc(N2CCN(Cc3nccn3C)CC2)n1.O=CO,Percent Effect,"30.3 µM, […]",-2.711%
Cc1noc(C)c1CN1C[C@@H](OCc2ccccn2)[C@H]2OCCC[C@H]21.O=C(O)C(F)(F)F.O=C(O)C(F)(F)F,Percent Effect,"30 µM, 30.03 µM",-32.5%
O=C(O)C(F)(F)F.O=c1ccc2c([nH]1)CCC(NCc1ccc3c(c1)OCO3)C2 (stereo unspecified),Percent Effect,"30.3 µM, […]",-24.67%
CC(C)CCN1C2(CCN(C(=O)CN(C)C)C2)c2ccccc2S1(=O)=O.O=C(O)C(F)(F)F (stereo unspecified),Percent Effect,"30.3 µM, […]",-2.24%
COc1ccc2c(c1)OC1(CCN(Cc3ccc(C)cc3)CC1)CC2=O,Percent Effect,"30.3 µM, […]",-15.07%
same,Percent Effect,"10 mM, 10 mM as filed; unlikely as a test dose",-53.52%
COc1ccc2c(c1)OC1(CCN(Cc3cccc(C)c3)CC1)CC2=O,Percent Effect,"30.3 µM, […]",-0.9536%
same,Percent Effect,"10 mM, 10 mM as filed; unlikely as a test dose",-48.74%
COc1ccc2c(c1)OC1(CCN(Cc3ccccc3C)CC1)CC2=O,Percent Effect,"30.3 µM, […]",99.25%
same,Percent Effect,"10 mM, 10 mM as filed; unlikely as a test dose",-45.93%
COc1cccc(N2CCN(CC(O)c3cc(C)ccc3C)CC2)c1 (stereo unspecified),Percent Effect,"30 µM, 30.03 µM",-36.53%
CCc1ccc(C(O)CN2CCN(c3cccc(OC)c3)CC2)cc1 (stereo unspecified),Percent Effect,"30 µM, 30.03 µM",-8.228%
O=C(O)C(F)(F)F.O=C(O)C(F)(F)F.c1cncc(CN2CCn3c(Cn4cncn4)cnc3C2)c1,Percent Effect,"30.3 µM, […]",-106.7%
C=Cc1ccc(CN2CCCC3(CNC(=O)c4ccccc4O3)C2)cc1 (stereo unspecified),Percent Effect,"30.3 µM, […]",79.56%
CN(C)c1nc(N)nc(CN2CCCC2c2cccs2)n1 (stereo unspecified),Percent Effect,"30 µM, 30.03 µM",-6.91%
CC(C)(C)c1ccc(CN2C[C@H]3C[C@H](O)C[C@H]3C2)c(OCC(N)=O)c1,Percent Effect,"30.3 µM, […]",-6.506%
Cc1nc(CCN)cc(N2CCC(O)(c3ccccc3)C2)n1 (stereo unspecified),Percent Effect,"30 µM, 30.03 µM",-28.3%
Cc1noc([C@@H]2CC[C@@H]3[C@@H](CCN3c3nnc(C)s3)O2)n1.O=C(O)C(F)(F)F,Percent Effect,"30.3 µM, […]",-92.4%
O=C(Cc1ccc2c(c1)CCCC2)Nc1cccnc1N1CCSCC1,Percent Effect,"30 µM, 30.03 µM",7.169%
O=C(NCCC1COc2ccccc2O1)c1ccc(-c2cn[nH]c2)nc1 (stereo unspecified),Percent Effect,"30 µM, 30.03 µM",81.06%
CSc1nccc(N2CCCC(c3nccn3C(C)C)C2)n1 (stereo unspecified),Percent Effect,"30 µM, 30.03 µM",-62.98%
CCCC(=O)N(CCCN1CCOCC1)c1nc2c(Cl)cccc2s1.Cl,Percent Effect,"30.3 µM, […]",55.71%
Cc1cc(SCC(=O)O)nc2nn(CC(F)F)c(C)c12,Percent Effect,"30.3 µM, […]",-20.88%
CCOc1cc([C@H]2N[C@@H](c3nc(C)cs3)Cc3ccsc32)ccc1OC,Percent Effect,"30.3 µM, […]",85.49%
O=C(O)C(F)(F)F.O=C(O)C(F)(F)F.O=C(c1cccnc1)N1CCn2nnc(COc3ccccn3)c2C1,Percent Effect,"30 µM, 30.03 µM",20.03%
COc1cc(C)c(S(=O)(=O)NCc2cccnc2N(C)C)c(C)c1,Percent Effect,"30.3 µM, […]",6.422%
Cc1ccc(C)c(NC(=O)c2cc(S(=O)(=O)N3CCSCC3)c[nH]2)c1,Percent Effect,"30 µM, 30.03 µM",69.72%
CC(C)NC(=O)N1CC(=O)c2sc(NC3CCCCC3)nc2C1,Percent Effect,"30.3 µM, […]",-21.05%
COc1ccc2c(ccn2CCCN)c1.O=C(O)C(=O)O,Percent Effect,"30 µM, 30.03 µM",0.08661%
COc1ccc(C(=O)NC[C@H]2COCc3nc4cc(C)ccc4n32)cc1,Percent Effect,"30.3 µM, […]",101.3%
CS(=O)(=O)N1CC2(CCN(C(=O)c3ccncc3)CC2)c2ccccc21.O=C(O)C(F)(F)F,Percent Effect,"30.3 µM, […]",-14.55%
Cl.O=S(=O)(N1CCCC1)N1CC[C@H](c2ccccc2)[C@H]2NCCCC[C@H]21,Percent Effect,"30.3 µM, […]",-20.77%
COc1cccc(Nc2nc(C3CCCNC3)c3sc(C)c(C)n23)c1.Cl (stereo unspecified),Percent Effect,"30.3 µM, […]",2.239%
CN(C)C1COC2(CCN(Cc3nccs3)CC2)C1.O=C(O)C(F)(F)F.O=C(O)C(F)(F)F (stereo unspecified),Percent Effect,"30.3 µM, […]",-5.42%
COCCNC(=O)c1cc2c(c3ccccc3n2C)n1C(=O)N(C)C,Percent Effect,"30 µM, 30.03 µM",28.71%
Cc1nc(Nc2cnccn2)cc(C2CCCN2)n1.Cl (stereo unspecified),Percent Effect,"30.3 µM, […]",-13.8%
Cc1cc(C(=O)N2CCc3nc(C4CCCN4)ncc3C2)cs1.Cl (stereo unspecified),Percent Effect,"30.3 µM, […]",-23.19%
C/C(Cl)=C/CNC(=O)[C@H]1CC[C@]2(CC1)CN(C)C(=O)c1ccccc1O2,Percent Effect,"30.3 µM, […]",-12.03%
CNCCNc1ccc(-c2nc(-c3cccc(OC)c3OC)no2)cn1,Percent Effect,"30 µM, 30.03 µM",17.24%
COCCn1c2c(ccc1=O)CC(NS(C)(=O)=O)CC2 (stereo unspecified),Percent Effect,"30 µM, 30.03 µM",-56.59%
O=C(NCCc1nnc2n1CCC2)NCC1(c2ccccc2)CC1,Percent Effect,"30.3 µM, […]",3.515%
Cc1occc1C(=O)NCC(=O)N(C)CCCOc1ccc(F)cc1,Percent Effect,"30 µM, 30.03 µM",95.62%
CN1CCc2c(C#N)c(NCc3cccnc3)n3cnnc3c2C1.Cl,Percent Effect,"30 µM, 30.03 µM",-8.696%
Cc1ccc(CN2CC[C@H]3C[C@H](C(=O)N(C)C)O[C@H]3C2)cc1.O=C(O)C(F)(F)F,Percent Effect,"30 µM, 30.03 µM",45.02%
Cc1cnn(CCC(=O)N2CCN(C(=O)C3CC3)[C@@H]3CS(=O)(=O)C[C@@H]32)c1,Percent Effect,"30 µM, 30.03 µM",64.13%
Cc1ccc(CN2CCc3nnc(CN4CCCC4=O)n3CC2)o1.O=C(O)C(F)(F)F,Percent Effect,"30.3 µM, […]",11.51%
